PubChem BioAssay (EPA / NIEHS)
The source made the active and inactive calls. How the source made its calls: active means hit-call score of the fitted dose curve at least 0.9, where 1 is the maximum; inactive means score below 0.9.

Legend:
[1] = ATG_CRE_CIS: Attagene CIS-FACTORIAL HepG2 Assay for human cAMP Responsive Element (CRE) binding protein 3 (AID 2282926); conditions: HepG2 CRE cis-reporter, Attagene multiplexed mRNA; actives raise or lower the signal
Outline: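 We dosed HepG2 cells bearing multiple cis-promoter reporter units for 24 h and measured reporter mRNA by RT-PCR with capillary electrophoresis detection. Bidirectional concentration-response fitting used DMSO as negative control.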

[2] = molecular target: CCAAT/enhancer-binding protein beta (Homo sapiens) (UniProt P17676); assay: ATG_C_EBP_CIS: Attagene CIS-FACTORIAL HepG2 Assay for human CCAAT/Enhancer Binding Protein (C/EBP) beta (AID 2282927); conditions: HepG2 Attagene cis-factorial transcription factor reporter; actives raise or lower the signal
CCAAT/enhancer-binding protein beta (Homo sapiens), sequence (P17676 whole entry, looked up): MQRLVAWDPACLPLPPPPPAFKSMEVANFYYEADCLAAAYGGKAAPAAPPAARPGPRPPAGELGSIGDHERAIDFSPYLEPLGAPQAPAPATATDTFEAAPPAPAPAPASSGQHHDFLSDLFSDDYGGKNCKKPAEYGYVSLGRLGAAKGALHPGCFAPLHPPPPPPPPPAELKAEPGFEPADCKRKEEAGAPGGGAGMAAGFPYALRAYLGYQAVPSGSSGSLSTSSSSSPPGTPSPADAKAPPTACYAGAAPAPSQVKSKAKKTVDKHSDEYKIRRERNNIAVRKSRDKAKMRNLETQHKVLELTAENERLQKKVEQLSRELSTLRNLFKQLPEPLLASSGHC
Outline: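 Transiently transfected HepG2 (MRTU library, endogenous TF-driven promoters); 24 h dosing; total RNA → oligo(dT) RT → PCR → 6-FAM primer extension → HpaI digest → CE; fit bidirectionally vs DMSO.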

[3] = ATG_CMV_CIS: Attagene CIS-FACTORIAL HepG2 Assay for human CMV (Internal Marker) (AID 2282928); conditions: HepG2 CMV promoter reporter, transcription factor profiling; actives raise or lower the signal;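 further: endpoint acts as a background internal control marker rather than a target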
Outline: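 CMV internal-marker background readout in transiently transfected HepG2 cells bearing cis-regulated reporter units. Reporter mRNA is measured 24 h after dosing by RT-PCR and capillary electrophoresis, with bidirectional fitting against DMSO.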

[4] = ATG_DR4_LXR_CIS: Attagene CIS-FACTORIAL HepG2 Assay for human Liver X Receptor (LXR), DR4 submotif (AID 2282929); conditions: HepG2 Attagene DR4 cis-reporter, mRNA transcription; actives raise or lower the signal
Outline: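 HepG2 cells were transiently transfected with multiple cis-regulated reporter units and dosed for 24 hours. The DR4 reporter mRNA was quantified by RT-PCR, 6-FAM labelling and capillary electrophoresis. Bidirectional fits used DMSO as baseline.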

[5] = molecular target: Aryl hydrocarbon receptor (Homo sapiens) (UniProt P35869); assay: ATG_Ahr_CIS: Attagene CIS-FACTORIAL HepG2 Assay for human Aryl Hydrocarbon Receptor (Ahr) (AID 2282930); conditions: HepG2 AhR cis-factorial reporter transcription; actives raise or lower the signal
Aryl hydrocarbon receptor (Homo sapiens), sequence (P35869 whole entry, looked up): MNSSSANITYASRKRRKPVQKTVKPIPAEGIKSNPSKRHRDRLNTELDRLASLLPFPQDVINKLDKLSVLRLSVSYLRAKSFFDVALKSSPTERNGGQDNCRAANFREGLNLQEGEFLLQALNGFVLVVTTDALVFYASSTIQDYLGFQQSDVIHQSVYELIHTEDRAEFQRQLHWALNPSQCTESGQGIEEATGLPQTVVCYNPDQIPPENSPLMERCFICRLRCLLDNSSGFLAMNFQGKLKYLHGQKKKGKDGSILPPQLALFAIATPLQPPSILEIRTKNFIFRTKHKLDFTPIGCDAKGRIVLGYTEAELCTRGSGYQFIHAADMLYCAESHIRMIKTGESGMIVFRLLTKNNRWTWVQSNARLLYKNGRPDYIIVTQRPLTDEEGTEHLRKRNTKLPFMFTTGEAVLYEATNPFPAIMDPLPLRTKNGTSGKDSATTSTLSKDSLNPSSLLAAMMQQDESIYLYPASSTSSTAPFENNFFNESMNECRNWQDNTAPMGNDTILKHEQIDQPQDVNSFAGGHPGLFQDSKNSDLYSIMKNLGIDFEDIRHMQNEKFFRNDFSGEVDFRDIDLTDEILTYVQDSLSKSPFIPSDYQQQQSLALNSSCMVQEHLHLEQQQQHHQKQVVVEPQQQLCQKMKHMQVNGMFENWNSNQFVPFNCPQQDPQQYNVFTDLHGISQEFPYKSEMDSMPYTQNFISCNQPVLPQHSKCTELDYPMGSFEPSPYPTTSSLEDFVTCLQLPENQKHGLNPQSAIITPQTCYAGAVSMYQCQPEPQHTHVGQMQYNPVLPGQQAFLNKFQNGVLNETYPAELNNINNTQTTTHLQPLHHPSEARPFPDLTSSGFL
Outline: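 Read-out: reporter mRNA quantified by RT-PCR with fluorescent primer extension and capillary electrophoresis. Human HepG2 liver cells carried transfected cis-promoter reporter units and were exposed to chemical for 24 h; gain or loss fitted relative to DMSO.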

[6] = ATG_AP_1_CIS: Attagene CIS-FACTORIAL HepG2 Assay for human Activator Protein 1 (AP-1) (AID 2282931); conditions: HepG2 Attagene cis-factorial AP-1 reporter mRNA; actives raise or lower the signal
Outline: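 HepG2 cells transiently transfected with cis-element-driven reporter transcription units, dosed for 24 hours. Reporter mRNA measured by RT-PCR, 6-FAM labelling, HpaI digestion and capillary electrophoresis. Bidirectional fitting against DMSO baseline.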

[7] = ATG_AP_2_CIS: Attagene CIS-FACTORIAL HepG2 Assay for human Activator Protein 2 (AP-2) (AID 2282932); conditions: HepG2 AP-2 cis-reporter, Attagene transcription factor profiling; actives raise or lower the signal
Outline: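 Multiplexed mRNA reporter assay in HepG2: cis-regulated units report endogenous factor activity after 24 h treatment. Fluorescence from capillary electrophoresis of RT-PCR products gives the signal, with DMSO as baseline.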

[8] = ATG_BRE_CIS: Attagene CIS-FACTORIAL HepG2 Assay for human Bone Morphogenetic Protein (BMP) Response Element (BRE) (AID 2282933); conditions: HepG2 BMP response element reporter, Attagene transcription factor profiling; actives raise or lower the signal
Outline: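 HepG2 cells transiently transfected with CIS reporter units (endogenous TF activity, BMP response element), dosed 24 h. Reporter mRNA quantified by RT-PCR, fluorescent labelling and capillary electrophoresis; bidirectional fit vs DMSO baseline.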

[9] = molecular target: Retinoic acid receptor alpha (Homo sapiens) (UniProt P10276); assay: ATG_DR5_RAR_CIS: Attagene CIS-FACTORIAL HepG2 Assay for human Retinoic Acid Receptor Alpha (RARE), DR5 submotif (AID 2282934); conditions: HepG2 Attagene cis-factorial RARE DR5 reporter, mRNA; actives raise or lower the signal
Retinoic acid receptor alpha (Homo sapiens), sequence (P10276 whole entry, looked up): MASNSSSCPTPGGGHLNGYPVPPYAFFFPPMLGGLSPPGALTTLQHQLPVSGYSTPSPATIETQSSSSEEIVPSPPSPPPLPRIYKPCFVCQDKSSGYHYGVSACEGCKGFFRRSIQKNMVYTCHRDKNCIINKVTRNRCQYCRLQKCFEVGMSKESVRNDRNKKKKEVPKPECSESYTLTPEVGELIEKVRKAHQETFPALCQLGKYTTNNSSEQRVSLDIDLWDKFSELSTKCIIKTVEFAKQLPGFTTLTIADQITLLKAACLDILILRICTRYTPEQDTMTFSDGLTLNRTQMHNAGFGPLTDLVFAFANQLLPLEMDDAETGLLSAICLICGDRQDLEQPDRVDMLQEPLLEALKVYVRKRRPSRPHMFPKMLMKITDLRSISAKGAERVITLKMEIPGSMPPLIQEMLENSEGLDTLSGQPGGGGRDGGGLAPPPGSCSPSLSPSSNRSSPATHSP
Outline: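 Read-out: DR5-driven reporter transcript measured by RT-PCR, 6-FAM primer extension, HpaI digest and capillary electrophoresis. Human HepG2 liver cells carry transiently transfected cis-element reporter constructs; dosing lasts 24 h. Gain or loss of signal fitted against DMSO baseline.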

[10] = molecular target: Transcription factor E2F1 (Homo sapiens) (UniProt Q01094); assay: ATG_E2F_CIS: Attagene CIS-FACTORIAL HepG2 Assay for human E2F Transcription Factor 1 (AID 2282935); conditions: HepG2 Attagene cis-reporter, E2F reporter RNA transcripts; actives raise or lower the signal
Transcription factor E2F1 (Homo sapiens), sequence (Q01094 whole entry, looked up): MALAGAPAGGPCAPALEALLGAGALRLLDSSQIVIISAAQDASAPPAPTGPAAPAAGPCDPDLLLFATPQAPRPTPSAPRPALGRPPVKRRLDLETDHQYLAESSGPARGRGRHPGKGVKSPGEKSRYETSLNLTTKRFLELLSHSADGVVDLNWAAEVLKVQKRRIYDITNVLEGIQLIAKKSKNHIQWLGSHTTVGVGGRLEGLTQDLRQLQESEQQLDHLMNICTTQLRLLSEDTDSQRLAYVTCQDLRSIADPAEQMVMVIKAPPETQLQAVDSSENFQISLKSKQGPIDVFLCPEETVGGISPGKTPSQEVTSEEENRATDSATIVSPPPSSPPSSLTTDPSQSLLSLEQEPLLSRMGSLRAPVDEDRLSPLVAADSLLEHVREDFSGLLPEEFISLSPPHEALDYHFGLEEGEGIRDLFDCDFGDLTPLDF
Outline: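 Measures reporter transcript levels via RT-PCR with capillary electrophoresis detection in HepG2 cells harboring cis-regulated reporter units; 24 h post-dose; bidirectional curve fitting with DMSO as baseline.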

[11] = ATG_E_Box_CIS: Attagene CIS-FACTORIAL HepG2 Assay for human Enhancer Box (E-box) (AID 2282936); conditions: HepG2 E-box cis-reporter transcription, actives raise or lower the signal
Outline: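 First, HepG2 cells receive multiple cis-regulated reporter constructs by transient transfection. Next, chemicals are applied for 24 h. Finally, reporter mRNA is quantified via RT-PCR and capillary electrophoresis, with DMSO as baseline.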

[12] = ATG_M_61_CIS: Attagene CIS-FACTORIAL HepG2 Assay for M61 Transcription Factor (Internal Marker) (AID 2282937); conditions: HepG2 Attagene CIS-FACTORIAL M61 internal marker reporter; actives raise or lower the signal
Outline: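 HepG2 cells transiently transfected with multiplexed cis-promoter reporter units reporting endogenous transcription factor activity, measured 24 h after dosing. Reporter mRNA quantified by RT-PCR and capillary electrophoresis; bidirectional fit against DMSO baseline.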

[13] = ATG_EGR_CIS: Attagene CIS-FACTORIAL HepG2 Assay for human Early Growth Response 1 (EGR1) (AID 2282938); conditions: HepG2 Attagene CIS-FACTORIAL EGR reporter mRNA; actives raise or lower the signal
Outline: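 HepG2 cells transiently transfected with cis-element-driven multiplexed reporter units, dosed for 24 h. EGR1-element reporter mRNA quantified by RT-PCR, 6-FAM labelling, HpaI digestion and capillary electrophoresis; bidirectional fit versus DMSO.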

[14] = ATG_M_19_CIS: Attagene CIS-FACTORIAL HepG2 Assay for M19 Transcription Factor (Internal Marker) (AID 2282939); conditions: HepG2 Attagene CIS-FACTORIAL M19 internal marker reporter; actives raise or lower the signal
Outline: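 HepG2 cells transiently transfected with cis-regulated multiplexed reporter units, dosed 24 h. Reporter mRNA quantified by RT-PCR and capillary electrophoresis; internal background marker fitted bidirectionally versus DMSO.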

[15] = ATG_Ets_CIS: Attagene CIS-FACTORIAL HepG2 Assay for human Erythroblast Transformation Specific (ETS) (AID 2282941); conditions: HepG2 ETS cis-reporter transcription, actives raise or lower the signal
Outline: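 HepG2 cells transfected with multiple cis-regulated reporter units measuring endogenous ETS-driven transcription, 24 h after dosing. Reporter mRNA quantified by RT-PCR with capillary electrophoresis; bidirectional fit relative to DMSO.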

[16] = molecular target: Hepatocyte nuclear factor 3-beta (Homo sapiens) (UniProt Q9Y261); assay: ATG_FoxA2_CIS: Attagene CIS-FACTORIAL HepG2 Assay for human Forkhead box A2 (FOXA2) (AID 2282942); conditions: HepG2 cis-reporter transcription factor activity, 24 h; actives raise or lower the signal
Hepatocyte nuclear factor 3-beta (Homo sapiens), sequence (Q9Y261 whole entry, looked up): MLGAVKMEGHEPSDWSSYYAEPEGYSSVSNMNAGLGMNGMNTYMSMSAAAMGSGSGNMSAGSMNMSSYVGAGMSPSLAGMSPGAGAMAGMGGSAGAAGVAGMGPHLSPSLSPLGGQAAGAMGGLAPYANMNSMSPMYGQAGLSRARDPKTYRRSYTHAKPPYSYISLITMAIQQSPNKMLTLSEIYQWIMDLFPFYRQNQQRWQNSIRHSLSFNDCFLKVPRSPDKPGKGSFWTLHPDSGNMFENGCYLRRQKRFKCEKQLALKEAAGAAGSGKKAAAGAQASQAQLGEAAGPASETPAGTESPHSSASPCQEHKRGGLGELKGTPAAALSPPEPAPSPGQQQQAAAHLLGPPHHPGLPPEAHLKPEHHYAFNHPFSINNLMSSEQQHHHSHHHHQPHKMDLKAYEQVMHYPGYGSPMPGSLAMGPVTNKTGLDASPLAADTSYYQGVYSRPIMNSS
Outline: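 HepG2 transiently transfected with a multiplexed cis-promoter reporter library read endogenous FOXA2 activity. After 24 h compound exposure, reporter mRNA was quantified by RT-PCR, HpaI digestion and capillary electrophoresis. Bidirectional fit against DMSO.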

[17] = ATG_FoxO_CIS: Attagene CIS-FACTORIAL HepG2 Assay for human Forkhead box O (FoxO) (AID 2282943); conditions: HepG2 Attagene cis-reporter, FoxO element, mRNA; actives raise or lower the signal
Outline: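 Read-out: fluorescence of 6-FAM-labelled reporter cDNA fragments resolved by capillary electrophoresis. Transiently transfected HepG2 cells were dosed for 24 h; activity fitted in both directions relative to DMSO controls.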

[18] = ATG_GLI_CIS: Attagene CIS-FACTORIAL HepG2 Assay for human Zinc Finger Protein GLI1 (AID 2282945); conditions: HepG2, Attagene cis-factorial reporter mRNA, GLI element; actives raise or lower the signal
Outline: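 Transiently transfected HepG2 cells report endogenous transcription factor activity via cis-element-driven reporter units. After 24 h compound exposure, reporter mRNA was measured by RT-PCR with capillary electrophoresis; bidirectional fitting against DMSO baseline.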

[19] = ATG_GATA_CIS: Attagene CIS-FACTORIAL HepG2 Assay for human GATA Binding Protein (AID 2282944); conditions: HepG2 GATA cis-element reporter, Attagene multiplex mRNA; actives raise or lower the signal
Outline: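 HepG2 cells transiently transfected with multiplexed cis-element reporter units measure endogenous GATA activity; after 24 h compound exposure, reporter mRNA quantified by RT-PCR and capillary electrophoresis. Changes fitted in both directions vs DMSO.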

[20] = ATG_ERE_CIS: Attagene CIS-FACTORIAL HepG2 Assay for Estrogen Response Element (ERE) (AID 2282940); conditions: HepG2 ERE cis-reporter, Attagene RNA transcript; actives raise or lower the signal
Outline: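 HepG2 cells transiently transfected with multiplexed cis-element reporter units, measuring endogenous transcription factor activity; ERE reporter mRNA quantified after 24 h exposure by RT-PCR, fluorescent labelling, HpaI digestion and capillary electrophoresis. Bidirectional change versus DMSO.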

Measured: outcome

CCCOCCO
not listed: [19] | [20]
inactive: all other assays above

CC(C)C(OC(=O)c1ccccc1)C(C)(C)COC(=O)c1ccccc1 (stereo not given)
not listed: [15] | [20]
inactive: all other assays above

O=[N+]([O-])c1cccc(Cl)c1
not listed: [12]
inactive: all other assays above
